# Source: PubChem BioAssay
# The source made the active and inactive calls.
# Experiments:
# [1] = small molecules captured by biotinylated probe aFSTL3 – biochemical, small-molecule microarray, fluorescence 635/667, stem cell growth factor project, primary screen (AID 1064); conditions: higher = more signal;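 also: measures binding of the biotinylated anti-FSTL3 antibody to printed compounds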
# [2] = binders from COS7 lysate, DM2A8 probe, primary screen, torsin A project, cell lysate, small-molecule microarray, fluorescence 635/667 (AID 1065); conditions: higher = more signal, COS7 lysate expressing mutant human TOR1A
# [3] = small molecules captured by biotinylated probe aFGF2 – biochemical, small-molecule microarray, fluorescence 635/667, stem cell growth factor project, primary screen (AID 1067); conditions: higher = more signal;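 also: measures binding of biotinylated aFGF2 protein to printed compounds on slides; z-score merges feature fluorescence and signal-to-noise across triplicate slides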
# [4] = small molecules captured by biotinylated probe aFGF10 – biochemical, small-molecule microarray, fluorescence 635/667, stem cell growth factor project, primary screen (AID 1071); conditions: higher = more signal;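 also: score merges 667 nm spot intensity and signal to noise from triplicate slides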
# [5] = biological target: Neurogenic locus notch homolog protein 2 (Homo sapiens) (UniProt Q04721); assay: small molecules binding Notch2 protein – biochemical, small-molecule microarray, 635 nm fluorescence, stem cell growth factors, primary screen (AID 1073); conditions: higher = more signal
# [6] = biological target: Pro-neuregulin-1, membrane-bound isoform (Homo sapiens) (UniProt Q02297); assay: small molecules binding neuregulin-1 protein – biochemical, small-molecule microarray, fluorescence 635/667, psychiatric disease protein project, primary screen (AID 1075); conditions: NRG1 binding, 635 nm fluorescence, higher = more signal;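 also: score combines 667 nm spot fluorescence with signal to noise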
# [7] = tested on: Neuregulin-1 EGF-like domain; assay: small molecules binding NRG1 EGF domain – biochemical, small-molecule microarray, 635 nm fluorescence, primary screen (AID 1081); conditions: higher = more signal;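 also: binding of the protein to compounds printed on small-molecule microarray slides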
# [8] = FRG1 expression reporter modulators in myotubes – cell-based, C2C12 myotubes, firefly/Renilla luciferase, luminescence, FRG1 inhibition for FSHD, primary screen (AID 1084); conditions: FRG1 promoter luciferase, higher = more signal, called active from +8 up or from −8 down
# [9] = small molecules captured by biotinylated probe aFST – biochemical, small-molecule microarray, fluorescence 635/667, stem cell growth factor project, primary screen (AID 1086); conditions: higher = more signal;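 also: score merges 667 nm fluorescence with signal-to-noise of each printed compound spot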
# [10] = binders of probe aHhip on microarray, primary screen, stem cell growth factor project, biochemical, small-molecule microarray, fluorescence 635/667 (AID 1087); conditions: higher = more signal;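 also: score merges spot fluorescence at 667nm with spot signal to noise ratio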
# [11] = tested on: PRMT1 (protein arginine N-methyltransferase 1); assay: small molecules binding arginine methyltransferase PRMT1 – biochemical, small-molecule microarray, 635 nm fluorescence, primary screen (AID 1088); conditions: higher = more signal;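 also: binding of Prmt1 protein to compounds spotted on small-molecule microarray slides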
# [12] = growth effects on S. cerevisiae YJM789 – YJM789 clinical isolate, OD600, 24 h, basal, primary screen (AID 1089); conditions: higher = more signal, called active from +8 up or from −8 down;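 also: growth of clinical yeast isolate S. cerevisiae YJM 789 seeded 1000 cells per well; test concentration not given here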
# [13] = S. pombe growth modifiers, basal conditions – strain 972, OD600, 24 h, no modulator, primary screen (AID 1090);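 also: basal condition with compound alone and no growth modifier present; test concentration not given here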; conditions: S. pombe 972 growth, higher = more signal, called active from +8 up or from −8 down
# [14] = budding yeast growth modifiers under rapamycin – strain BY4716, OD600, 96 h, primary screen (AID 1091); also: test concentration not given here; conditions: S. cerevisiae BY4716 + rapamycin, higher = more signal, called active from +8 up or from −8 down
# [15] = biological target: Torsin-1A-interacting protein 2 (Homo sapiens) (UniProt Q8NFQ8); assay: small molecules binding lysate-expressed LULL1 – cell lysate, human LULL1 lysate, 635/667 nm fluorescence, primary screen (AID 1092); conditions: small-molecule microarray, hLULL1 lysate binding, 635 nm fluorescence; higher = more signal;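 also: probe is lysate of COS7 cells overexpressing human LULL1; score merges per-feature 667 nm fluorescence with signal-to-noise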
# [16] = optical density change of DRC41 E. coli – strain DRC41, OD650, 24 h, E. coli filamentation project, primary screen (AID 1093);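 also: MC1000 strain lacking acrAB efflux and sulA so SOS filamentation is blocked; test concentration not given here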; conditions: E. coli DRC41 growth, higher = more signal, called active from +8 up or from −8 down
# [17] = probe aLefty2 binding to arrayed compounds – biochemical, biotinylated probe, 635/667 nm fluorescence, primary screen (AID 1094); conditions: small-molecule microarray, higher = more signal;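 also: score merges spot fluorescence near 667 nm with spot signal-to-noise ratio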
# [18] = tested on: Noggin (protein binding on small-molecule microarray); assay: small molecules binding Noggin protein – biochemical, 635/667 nm fluorescence, primary screen (AID 1095); conditions: 635 nm fluorescence, higher = more signal;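 also: score merges 667 nm feature fluorescence with signal to noise over triplicate slides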
# [19] = biological target: Neurogenic locus notch homolog protein 3 (Homo sapiens) (UniProt Q9UM47); assay: small molecules binding NOTCH3 protein – biochemical, 635/667 nm fluorescence, primary screen (AID 1096); conditions: small-molecule microarray, 635 nm fluorescence, higher = more signal
# [20] = probe aEGFR binding to arrayed compounds – biochemical, biotinylated probe, 635/667 nm fluorescence, primary screen (AID 1097); conditions: small-molecule microarray, higher = more signal;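 also: probe is a biotinylated anti-EGFR antibody binding compounds printed on slides; score combines fluorescence near 667 nm and signal to noise of each spot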
# Neurogenic locus notch homolog protein 2 (Homo sapiens), sequence (Q04721 whole entry, looked up, canonical isoform): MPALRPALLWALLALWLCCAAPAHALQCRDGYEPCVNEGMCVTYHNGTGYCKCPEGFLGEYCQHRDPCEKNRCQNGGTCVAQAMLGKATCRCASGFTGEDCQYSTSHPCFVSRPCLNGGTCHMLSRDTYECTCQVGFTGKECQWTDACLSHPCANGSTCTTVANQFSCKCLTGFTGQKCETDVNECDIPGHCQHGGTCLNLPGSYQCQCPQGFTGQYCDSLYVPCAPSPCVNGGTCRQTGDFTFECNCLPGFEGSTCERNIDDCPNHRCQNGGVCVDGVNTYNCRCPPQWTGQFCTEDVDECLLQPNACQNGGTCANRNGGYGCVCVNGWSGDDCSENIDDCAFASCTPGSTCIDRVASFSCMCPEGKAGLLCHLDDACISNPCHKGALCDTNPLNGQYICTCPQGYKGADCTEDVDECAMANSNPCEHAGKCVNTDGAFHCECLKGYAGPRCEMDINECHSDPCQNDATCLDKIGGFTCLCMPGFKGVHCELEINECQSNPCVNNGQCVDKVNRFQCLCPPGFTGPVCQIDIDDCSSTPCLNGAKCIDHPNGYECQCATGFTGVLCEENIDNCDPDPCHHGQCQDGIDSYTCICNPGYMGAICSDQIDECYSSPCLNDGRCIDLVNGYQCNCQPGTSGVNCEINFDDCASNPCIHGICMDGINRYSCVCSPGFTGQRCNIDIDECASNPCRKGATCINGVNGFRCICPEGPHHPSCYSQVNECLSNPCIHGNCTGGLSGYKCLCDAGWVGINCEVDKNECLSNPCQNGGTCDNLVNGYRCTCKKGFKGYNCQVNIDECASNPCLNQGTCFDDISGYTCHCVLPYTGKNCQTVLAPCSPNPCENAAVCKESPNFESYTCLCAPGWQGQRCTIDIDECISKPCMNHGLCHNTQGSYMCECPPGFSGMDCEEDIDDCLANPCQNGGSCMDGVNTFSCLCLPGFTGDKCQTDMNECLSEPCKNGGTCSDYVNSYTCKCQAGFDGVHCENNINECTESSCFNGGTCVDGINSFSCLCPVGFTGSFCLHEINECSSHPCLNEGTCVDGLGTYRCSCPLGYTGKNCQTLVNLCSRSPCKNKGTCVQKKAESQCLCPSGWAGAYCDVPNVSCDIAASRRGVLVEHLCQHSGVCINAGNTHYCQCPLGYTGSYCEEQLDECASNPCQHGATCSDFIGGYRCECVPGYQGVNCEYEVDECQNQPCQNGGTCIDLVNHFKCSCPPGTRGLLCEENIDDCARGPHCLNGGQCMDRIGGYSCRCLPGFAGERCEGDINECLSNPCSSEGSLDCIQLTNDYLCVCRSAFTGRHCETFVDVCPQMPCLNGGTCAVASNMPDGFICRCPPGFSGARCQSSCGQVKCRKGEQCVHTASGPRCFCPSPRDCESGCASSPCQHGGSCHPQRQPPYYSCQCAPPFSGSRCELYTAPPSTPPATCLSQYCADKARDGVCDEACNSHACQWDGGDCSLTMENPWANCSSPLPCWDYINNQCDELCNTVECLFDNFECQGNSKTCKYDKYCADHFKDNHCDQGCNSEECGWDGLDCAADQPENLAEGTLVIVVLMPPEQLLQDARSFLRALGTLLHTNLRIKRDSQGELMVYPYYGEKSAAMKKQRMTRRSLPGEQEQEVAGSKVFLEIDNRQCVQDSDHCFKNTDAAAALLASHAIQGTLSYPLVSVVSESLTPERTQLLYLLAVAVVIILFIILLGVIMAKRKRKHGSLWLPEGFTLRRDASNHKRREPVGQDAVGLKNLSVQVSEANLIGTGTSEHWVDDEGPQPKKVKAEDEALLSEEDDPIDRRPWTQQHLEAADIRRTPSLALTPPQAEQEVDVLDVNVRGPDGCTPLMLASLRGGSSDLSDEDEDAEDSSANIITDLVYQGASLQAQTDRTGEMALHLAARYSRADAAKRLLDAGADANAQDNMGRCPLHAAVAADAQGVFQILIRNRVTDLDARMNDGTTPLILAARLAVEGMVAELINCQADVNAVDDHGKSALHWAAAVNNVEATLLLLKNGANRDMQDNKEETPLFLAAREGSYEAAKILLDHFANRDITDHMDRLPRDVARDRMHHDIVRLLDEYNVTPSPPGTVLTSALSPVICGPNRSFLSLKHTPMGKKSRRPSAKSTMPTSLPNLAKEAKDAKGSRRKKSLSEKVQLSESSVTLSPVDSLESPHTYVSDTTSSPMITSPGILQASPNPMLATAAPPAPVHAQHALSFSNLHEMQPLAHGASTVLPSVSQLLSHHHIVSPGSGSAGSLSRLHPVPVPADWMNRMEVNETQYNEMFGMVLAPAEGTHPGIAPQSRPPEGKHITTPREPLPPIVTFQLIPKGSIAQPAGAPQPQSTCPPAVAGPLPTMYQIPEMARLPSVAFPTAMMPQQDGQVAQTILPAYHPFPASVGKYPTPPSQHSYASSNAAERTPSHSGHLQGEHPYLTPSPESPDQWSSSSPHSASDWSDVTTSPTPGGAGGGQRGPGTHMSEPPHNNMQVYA
# Neurogenic locus notch homolog protein 3 (Homo sapiens), sequence (Q9UM47 whole entry, looked up): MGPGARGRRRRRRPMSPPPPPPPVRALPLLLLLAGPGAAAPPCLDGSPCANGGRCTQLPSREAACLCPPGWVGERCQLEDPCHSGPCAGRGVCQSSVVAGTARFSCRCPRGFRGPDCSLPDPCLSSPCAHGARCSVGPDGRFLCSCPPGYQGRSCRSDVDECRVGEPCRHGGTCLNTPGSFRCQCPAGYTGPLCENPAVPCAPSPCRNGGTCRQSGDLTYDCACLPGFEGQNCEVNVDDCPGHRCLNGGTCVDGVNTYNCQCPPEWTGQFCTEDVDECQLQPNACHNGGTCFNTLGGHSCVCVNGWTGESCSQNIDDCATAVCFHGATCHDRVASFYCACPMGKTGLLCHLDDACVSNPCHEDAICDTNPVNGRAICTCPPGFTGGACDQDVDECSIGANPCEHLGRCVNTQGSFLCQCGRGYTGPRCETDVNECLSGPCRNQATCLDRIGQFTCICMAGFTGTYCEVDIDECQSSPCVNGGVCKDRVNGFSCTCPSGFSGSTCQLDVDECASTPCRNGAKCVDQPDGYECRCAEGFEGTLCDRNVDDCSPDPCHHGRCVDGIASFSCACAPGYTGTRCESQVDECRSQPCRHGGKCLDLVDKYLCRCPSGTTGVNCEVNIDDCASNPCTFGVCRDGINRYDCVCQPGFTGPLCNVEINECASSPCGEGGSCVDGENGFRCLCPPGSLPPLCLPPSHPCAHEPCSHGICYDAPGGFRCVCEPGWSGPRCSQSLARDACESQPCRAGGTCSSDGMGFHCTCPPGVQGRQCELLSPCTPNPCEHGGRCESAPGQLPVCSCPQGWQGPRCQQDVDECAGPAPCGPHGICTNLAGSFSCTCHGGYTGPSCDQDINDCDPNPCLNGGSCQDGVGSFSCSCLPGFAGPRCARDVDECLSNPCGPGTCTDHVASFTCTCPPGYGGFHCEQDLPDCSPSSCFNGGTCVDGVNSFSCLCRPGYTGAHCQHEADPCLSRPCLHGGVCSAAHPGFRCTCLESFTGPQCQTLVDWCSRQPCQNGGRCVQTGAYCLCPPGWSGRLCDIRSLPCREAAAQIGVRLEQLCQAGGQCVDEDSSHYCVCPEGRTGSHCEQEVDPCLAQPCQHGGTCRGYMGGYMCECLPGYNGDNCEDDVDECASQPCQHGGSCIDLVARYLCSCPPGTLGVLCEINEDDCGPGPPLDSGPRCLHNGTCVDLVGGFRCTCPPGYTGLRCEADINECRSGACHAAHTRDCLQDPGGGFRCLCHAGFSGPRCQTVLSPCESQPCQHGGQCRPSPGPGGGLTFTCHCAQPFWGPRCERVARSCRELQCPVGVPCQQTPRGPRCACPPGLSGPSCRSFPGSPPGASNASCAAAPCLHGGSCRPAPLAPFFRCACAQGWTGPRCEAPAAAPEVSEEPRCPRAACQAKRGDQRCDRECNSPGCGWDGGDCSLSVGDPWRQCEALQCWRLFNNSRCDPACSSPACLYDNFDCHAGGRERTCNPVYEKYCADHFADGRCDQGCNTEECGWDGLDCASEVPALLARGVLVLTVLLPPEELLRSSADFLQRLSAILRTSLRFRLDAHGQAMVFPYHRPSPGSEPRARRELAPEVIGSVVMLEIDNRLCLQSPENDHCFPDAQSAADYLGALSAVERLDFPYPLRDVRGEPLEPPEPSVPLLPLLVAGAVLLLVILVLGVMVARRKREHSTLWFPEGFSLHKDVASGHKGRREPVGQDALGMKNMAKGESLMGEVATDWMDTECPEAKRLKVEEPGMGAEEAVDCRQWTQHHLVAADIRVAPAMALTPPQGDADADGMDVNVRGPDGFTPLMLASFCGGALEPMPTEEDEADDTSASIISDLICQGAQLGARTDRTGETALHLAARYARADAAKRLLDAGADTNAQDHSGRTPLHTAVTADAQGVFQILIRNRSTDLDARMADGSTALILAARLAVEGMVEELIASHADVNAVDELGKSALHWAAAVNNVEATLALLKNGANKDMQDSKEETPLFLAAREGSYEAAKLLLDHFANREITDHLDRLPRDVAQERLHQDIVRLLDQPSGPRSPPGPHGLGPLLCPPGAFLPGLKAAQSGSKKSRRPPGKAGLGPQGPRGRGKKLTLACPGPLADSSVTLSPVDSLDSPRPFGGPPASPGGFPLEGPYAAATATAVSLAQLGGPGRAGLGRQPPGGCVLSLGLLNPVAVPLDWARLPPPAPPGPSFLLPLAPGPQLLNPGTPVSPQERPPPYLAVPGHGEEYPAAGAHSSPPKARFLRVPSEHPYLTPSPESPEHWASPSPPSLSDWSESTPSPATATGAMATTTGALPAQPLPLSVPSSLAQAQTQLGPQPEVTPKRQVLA
SMILES,composite z-score [1],composite z-score [2],composite z-score [3],composite z-score [4],composite z-score [5],composite z-score [6],composite z-score [7],z-score [8],composite z-score [9],composite z-score [10],composite z-score [11],z-score [12],z-score [13],z-score [14],composite z-score [15],z-score [16],composite z-score [17],composite z-score [18],composite z-score [19],composite z-score [20]
C=CCOC(=O)[C@H]1[C@@H]2C(=O)O[C@@H](c3ccccc3)[C@@H](c3ccccc3)N2[C@@H](c2ccc(OCCOC(=O)[C@H]3C[C@H]4C(=O)N5CCC[C@H]5C(=O)N4[C@H]3c3cccc(OCCO)c3)cc2)[C@]12C(=O)Nc1ccccc12,-0.113,0.984,-0.147,0.363,0.0945,1.06,1.24,0.176 (inactive),0.406,-0.182,1.53,0.766 (inactive),-0.347 (inactive),2.43 (inactive),2.04,1.83 (inactive),0.103,1.54,1.04,-0.0828
COc1ccc([Si](C)(C)[C@@H]2[C@@H](CC(=O)N3CCC[C@H]3CO)O[C@]3(C(=O)N(Cc4ccc(N5CCC5=O)cc4)c4ccccc43)[C@H]2C)cc1,-0.142,0.783,-0.071,0.66,0.747,0.583,1.07,-1.17 (inactive),0.187,0.245,1.55,-0.556 (inactive),-0.228 (inactive),-0.69 (inactive),2.12,0.673 (inactive),-0.166,1.16,0.708,0.0408
C=CCC(OC(C)=O)[C@@H]1[C@@H](N(Cc2cccc3ccccc23)C(=O)Cc2ccc(OC)cc2)c2cc(OCCCO)ccc2N1C(=O)Cc1ccc(OC)cc1 (stereo not given in full),0.163,0.045,-0.0396,-0.236,-0.111,-0.0173,-0.832,-0.781 (inactive),-0.0127,-0.113,-0.59,0.395 (inactive),-1.38 (inactive),-0.275 (inactive),0.0872,2.21 (inactive),-0.0691,-0.318,-0.89,-0.166
C=C(CCCC)/C(=C/C[C@@H](OC(=O)c1ccncc1)c1ccc(OCCO)cc1)c1cnc2ccccc2c1,0.201,0.379,0.0166,1.19,1.48,0.227,0.841,-0.723 (inactive),0.265,-0.176,1.52,0.594 (inactive),-1.59 (inactive),0.524 (inactive),0.447,1.48 (inactive),-0.0523,1.72,1.06,-0.0243
CC(C)[Si](C#C[Si](C(C)C)(C(C)C)C(C)C)(O[C@H](C)c1cn([C@H](C)c2ccccc2)nn1)C(C)C,-0.248,0.15,-0.0402,0.357,0.814,0.3,0.528,-1.64 (inactive),0.25,-0.132,1.18,-1.22 (inactive),-2.35 (inactive),-1.4 (inactive),1.11,0.723 (inactive),0.0137,0.5,0.987,-0.0525
COC(=O)c1c2oc(c1C(=O)OC)C(=O)N[C@@H](C(C)C)Cn1nncc1C1(CCCCC1)NC(=O)N[C@H](CO)CC2,-0.07,0.178,-0.129,0.147,-0.294,0.969,0.625,-0.993 (inactive),-0.103,0.0373,-0.143,0.0957 (inactive),-0.99 (inactive),-0.787 (inactive),2.02,2.28 (inactive),-0.208,-0.494,-0.373,-0.144
CCOC(=O)C[C@H]1[C@H](OC(=O)Cc2ccc3c(c2)OCO3)[C@@H](NC(=O)c2ccc3ccccc3c2)c2cc(OCCCO)ccc2N1C(=O)c1ccc2ccccc2n1,-0.123,0.243,-0.161,0.319,0.429,0.799,0.8,-3.68 (inactive),0.233,-0.132,0.144,-3.45 (inactive),-3.3 (inactive),-2.38 (inactive),1.44,0.135 (inactive),-0.0865,0.235,0.808,0.0343
COc1ccc([Si](C)(C)[C@H]2[C@H](CCO)O[C@@]3(C(=O)N(Cc4ccc(N5C(=O)c6cccc7cccc5c67)cc4)c4ccccc43)[C@@H]2C)cc1,0.633,-0.213,-0.0692,-0.397,-0.831,1.1,0.657,-4.45 (inactive),0.025,-0.261,0.126,0.341 (inactive),0.472 (inactive),26 (active),0.589,2.02 (inactive),-0.169,-0.688,-0.601,-0.272
C=C(CCCC)/C(=C/C[C@H](OC(=O)c1ccncc1)c1ccc(CO)o1)c1cnc2ccccc2c1,-0.408,0.536,-0.0332,0.941,1.41,-0.185,1.04,-0.587 (inactive),0.761,0.265,1.56,3.23 (inactive),-1.99 (inactive),-0.516 (inactive),1.89,0.74 (inactive),-0.0102,1.19,1.09,0.0221
C=C(C(=O)CC[C@H](OC(C)=O)c1ccc(CO)o1)C(C)C,-0.466,0.615,-0.189,0.122,-1.28,-0.116,0.388,-0.629 (inactive),-0.393,0.0596,0.966,1.01 (inactive),-0.344 (inactive),-0.454 (inactive),0.468,1.44 (inactive),-0.127,0.512,-0.654,-0.181
COCCOC(=O)N1C(=O)[C@@]2(c3ccccc31)[C@H](C(=O)Nc1nc3ccccc3s1)[C@H]1C(=O)O[C@H](c3ccccc3)[C@H](c3ccccc3)N1[C@@H]2c1ccc(O)cc1,0.0605,0.202,0.074,0.823,1.44,0.57,1.28,2.8 (inactive),0.442,0.0302,1.53,3.43 (inactive),1.8 (inactive),8.35 (active),1.76,2.9 (inactive),0.219,0.565,1.1,0.254
CC(C)N1CC=CC23O[C@@H]4/C=C\CCCOC(=O)C4[C@H]2C(=O)N(CCCO)[C@@H]3C1=O (stereo not given in full),0.495,2.3,-0.01,0.215,-0.615,0.0034,1.14,1 (inactive),-0.623,-0.374,-0.78,0.759 (inactive),-0.76 (inactive),0.752 (inactive),2.15,1.77 (inactive),-0.221,-1.17,0.0751,-0.285
COCCCNC(=O)[C@@]1(Cc2ccccc2CN=[N+]=[N-])COC(c2ccc(OCCCO)cc2)=N1,1.14,1.3,0.302,1.07,1.28,1.84,1.28,-2.53 (inactive),0.934,-0.277,1.54,1.14 (inactive),-2.56 (inactive),0.0898 (inactive),3.17,2.36 (inactive),0.374,-0.434,0.964,0.294
CC(C)(C)OC(=O)CC[C@@]1(C(=O)N2CCOCC2)N=C(c2ccc(OCCCO)cc2)O[C@@H]1c1ccccc1,1.19,0.426,0.088,0.435,1.07,2.16,1.36,-1.79 (inactive),0.517,0.28,1.58,0.153 (inactive),-0.0631 (inactive),0.248 (inactive),3.95,1.32 (inactive),0.32,0.743,0.274,0.233
COc1ccc(C#Cc2ccc3c(c2)[C@]2(C(=O)N3)[C@H](c3ccc(O)cc3)N3[C@H](c4ccccc4)[C@H](c4ccccc4)OC(=O)[C@H]3[C@@H]2C(=O)N2CCN(c3ncccn3)CC2)cc1,0.286,1.31,-0.0625,0.0869,1.19,1.64,0.892,-0.36 (inactive),0.252,0.186,1.18,0.478 (inactive),-1.84 (inactive),2.15 (inactive),2.01,1.99 (inactive),0.0708,-0.0098,0.536,-0.0854
CC(C)C(CO)N1C(=O)[C@@H]2[C@H]3C(=O)OCC=C[C@H]3OC23C=CCN(Cc2ccccc2)C(=O)[C@@H]13 (stereo not given in full),-0.302,-0.438,-0.116,-0.307,-0.834,-0.72,-0.386,-0.699 (inactive),-0.361,-0.0994,-0.462,-0.899 (inactive),-0.742 (inactive),-1.06 (inactive),-1.04,2.08 (inactive),-0.238,-0.282,-0.316,-0.287
O=C(O)[C@H]1C[C@H]2C(=O)NCC(=O)N2[C@H]1c1cccc(OCCO)c1,2.86,0.942,0.0568,-0.213,0.29,1.41,0.986,5.62 (inactive),1.98,0.745,1.23,-1.63 (inactive),-2.01 (inactive),-1.11 (inactive),1.51,2.5 (inactive),0.0889,0.0133,0.446,0.108
O=C(N1CCCCC1)[C@@]1(Cc2ccccc2)N=C(c2ccc(OCCCO)cc2)O[C@H]1c1ccccc1,0.994,2,0.103,0.235,1.58,1.05,1.02,-3.21 (inactive),1.52,-0.146,1.18,-0.997 (inactive),-2.65 (inactive),4.43 (inactive),2.99,0.668 (inactive),0.429,0.368,0.966,0.293
COCCOC(=O)N1C(=O)[C@@]2(c3cc(C#CC4(O)CCCCCC4)ccc31)[C@H](c1ccc(O)cc1)N1[C@H](c3ccccc3)[C@H](c3ccccc3)OC(=O)[C@H]1[C@@H]2C(N)=O,-0.0102,1.54,0.103,0.631,0.397,1.1,0.874,-0.868 (inactive),0.351,-0.0173,1.5,-0.549 (inactive),-3.29 (inactive),-0.624 (inactive),2.01,2.01 (inactive),0.178,0.0282,0.928,-0.0924
